Measured values taken from the supplement of paper PMC10849652.
Targets with a hit are over-represented here; the source holds about 8,800 in all. About 0.5% of all pairs of compound and target were hits.

Columns and labels:
Assay in all cases: log2 fold change, soluble protein after heating vs DMSO (PISA); higher = thermal stabilisation; K562 lysate, 10 uM; active = over 0.2 and 3.5 SD of the protein, either way, in both replicates (recomputed)
nilotinib = compound: Cc1cn(-c2cc(NC(=O)c3ccc(C)c(Nc4nccc(-c5cccnc5)n4)c3)cc(C(F)(F)F)c2)cn1 [nilotinib]
How it was run: (§1)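 K562 pellets were dounce-homogenised in PBS pH 7.4 with 1 mM MgCl2, and the crude extract at 1 mg/mL protein was treated with 10 μM compound for 30 min. Aliquots were heated for 3 min across 48°C-58°C, pooled, and brought to 0.5% NP-40 at 4°C; soluble protein was the supernatant after 21,000xg for 90 min. Soluble protein was quantified by TMTpro 16plex LC-MS/MS with channel sums equalised, and reported as log2 fold change in thermal stability against DMSO controls, with values from duplicates.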

[1] = compound: Cc1nc(Nc2n[nH]c3c2CN(C(=O)N[C@H](CN(C)C)c2ccccc2)C3(C)C)c2sccc2n1
How it was run: as §1

dasatinib = compound: Cc1nc(Nc2ncc(C(=O)Nc3c(C)cccc3Cl)s2)cc(N2CCN(CCO)CC2)n1 [dasatinib]
How it was run: as §1

[2] = compound: Cc1ncc(-c2ccnc(Nc3ccc(S(C)(=O)=O)cc3)n2)n1C(C)C
How it was run: as §1

[3] = compound: Cn1cc(-c2ccc3c(c2)CCN3C(=O)Cc2cccc(C(F)(F)F)c2)c2c(N)ncnc21
How it was run: as §1

quisinostat = compound: Cn1cc(CNCC2CCN(c3ncc(C(=O)NO)cn3)CC2)c2ccccc21 [quisinostat]
How it was run: as §1

tipifarnib = compound: Cn1cncc1[C@@](N)(c1ccc(Cl)cc1)c1ccc2c(c1)c(-c1cccc(Cl)c1)cc(=O)n2C [tipifarnib]
How it was run: as §1

[4] = compound: NC(=O)Nc1cc(-c2cccc(F)c2)sc1C(=O)N[C@H]1CCCNC1
How it was run: as §1

[5] = compound: NC(=O)c1cnc(N[C@@H]2CCCC[C@@H]2N)nc1Nc1cccc(-n2nccn2)c1
How it was run: as §1

[6] = compound: NC1(c2ccc(-c3nc4ccn5c(=O)[nH]nc5c4cc3-c3ccccc3)cc2)CCC1
How it was run: as §1

[7] = compound: NCC(=O)Nc1ccc(-n2nc(C(F)(F)F)cc2-c2ccc3c(ccc4ccccc43)c2)cc1
How it was run: as §1

vorinostat = compound: O=C(CCCCCCC(=O)Nc1ccccc1)NO [vorinostat]
How it was run: as §1

silmitasertib = compound: O=C(O)c1ccc2c(c1)nc(Nc1cccc(Cl)c1)c1ccncc12 [silmitasertib]
How it was run: as §1

[8] = compound: O=C1NC(=O)C(c2cnc3ccccn23)=C1c1cn2c3c(cc(F)cc13)CN(C(=O)N1CCCCC1)CC2
How it was run: as §1

entospletinib = compound: c1cn2cc(-c3ccc4cn[nH]c4c3)nc(Nc3ccc(N4CCOCC4)cc3)c2n1 [entospletinib]
How it was run: as §1

Measured: log2 fold change

TAF6L (UniProt Q9Y6J9)
Sequence of UniProt Q9Y6J9 (Q9Y6J9 whole entry, looked up): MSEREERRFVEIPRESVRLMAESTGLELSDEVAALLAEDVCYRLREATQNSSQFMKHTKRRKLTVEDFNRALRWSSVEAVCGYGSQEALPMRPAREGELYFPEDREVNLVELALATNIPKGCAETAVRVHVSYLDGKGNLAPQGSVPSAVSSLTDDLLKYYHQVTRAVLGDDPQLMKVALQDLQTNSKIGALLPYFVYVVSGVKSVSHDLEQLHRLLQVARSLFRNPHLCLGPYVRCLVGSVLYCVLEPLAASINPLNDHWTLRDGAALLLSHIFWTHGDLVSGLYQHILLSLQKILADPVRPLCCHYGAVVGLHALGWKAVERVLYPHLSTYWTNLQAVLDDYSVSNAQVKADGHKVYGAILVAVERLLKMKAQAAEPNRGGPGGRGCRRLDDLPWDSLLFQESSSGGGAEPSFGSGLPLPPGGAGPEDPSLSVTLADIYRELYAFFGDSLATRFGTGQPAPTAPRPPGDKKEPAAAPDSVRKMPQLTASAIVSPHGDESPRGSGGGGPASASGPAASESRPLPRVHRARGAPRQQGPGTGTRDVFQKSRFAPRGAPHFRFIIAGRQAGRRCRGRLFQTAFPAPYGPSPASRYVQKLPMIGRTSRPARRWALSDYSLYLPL
inactive: nilotinib -0.023 | [1] 0.012 | dasatinib -0.118 | [2] 0.021 | [3] 0.056 | quisinostat 0.018 | tipifarnib -0.032 | [4] 0.094 | [5] 0.028 | [6] 0.034 | [7] -0.022 | vorinostat -0.086 | silmitasertib 0.013 | [8] -0.033 | entospletinib -0.08

SNRPD2 (UniProt K7EJB5)
active: vorinostat 0.493
inactive: nilotinib -0.081 | [1] 0.005 | dasatinib -0.026 | [2] -0.094 | [3] -0.084 | quisinostat -0.267 | tipifarnib -0.075 | [4] -0.082 | [5] 0.044 | [6] 0 | [7] 0.119 | silmitasertib 0.056 | [8] -0.1 | entospletinib -0.004

SLC16A1 (UniProt P53985)
Sequence of UniProt P53985 (P53985 whole entry, looked up): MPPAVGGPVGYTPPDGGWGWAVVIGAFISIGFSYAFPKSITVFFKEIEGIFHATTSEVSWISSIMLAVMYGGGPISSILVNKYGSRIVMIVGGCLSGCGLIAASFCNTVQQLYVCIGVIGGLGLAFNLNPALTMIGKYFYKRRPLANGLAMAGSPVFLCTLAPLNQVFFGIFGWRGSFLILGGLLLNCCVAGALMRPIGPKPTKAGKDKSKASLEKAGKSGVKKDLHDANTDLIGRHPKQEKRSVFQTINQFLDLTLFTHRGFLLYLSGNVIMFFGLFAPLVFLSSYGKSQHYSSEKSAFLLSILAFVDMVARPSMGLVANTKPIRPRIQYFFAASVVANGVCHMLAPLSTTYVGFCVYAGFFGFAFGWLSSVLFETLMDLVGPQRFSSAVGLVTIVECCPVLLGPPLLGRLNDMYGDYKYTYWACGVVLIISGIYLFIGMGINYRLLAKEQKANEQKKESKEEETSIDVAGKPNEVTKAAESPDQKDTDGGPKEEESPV
inactive: nilotinib 0.044 | [1] 0.043 | dasatinib 0.137 | [2] -0.009 | [3] -0.005 | quisinostat -0.064 | tipifarnib 0.005 | [4] 0.012 | [5] -0.028 | [6] -0.003 | [7] 0.004 | silmitasertib -0.012 | [8] -0.01 | entospletinib 0.012
active: vorinostat -0.62

SMG5 (UniProt Q9UPR3)
active: vorinostat -0.381
inactive: nilotinib -0.058 | [1] 0.034 | dasatinib 0.003 | [2] -0.054 | [3] 0.03 | quisinostat 0.013 | tipifarnib -0.115 | [4] 0.097 | [5] 0.048 | [6] -0.027 | [7] 0.04 | silmitasertib -0.024 | [8] 0.024 | entospletinib -0.023

SNAPC2 (UniProt Q13487)
Sequence of UniProt Q13487 (Q13487 whole entry, looked up): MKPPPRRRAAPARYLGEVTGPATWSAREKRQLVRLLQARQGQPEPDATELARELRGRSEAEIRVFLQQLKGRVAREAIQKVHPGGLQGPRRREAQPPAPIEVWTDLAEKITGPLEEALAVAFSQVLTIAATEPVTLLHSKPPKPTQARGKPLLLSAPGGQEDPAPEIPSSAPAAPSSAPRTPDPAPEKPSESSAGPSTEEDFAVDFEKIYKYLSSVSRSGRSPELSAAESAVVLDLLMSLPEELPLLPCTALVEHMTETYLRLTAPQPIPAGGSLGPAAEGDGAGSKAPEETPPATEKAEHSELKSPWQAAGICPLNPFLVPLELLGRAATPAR
inactive: nilotinib 0.066 | [1] 0 | dasatinib -0.24 | [2] -0.067 | [3] -0.122 | quisinostat -0.021 | tipifarnib -0.106 | [4] 0.029 | [6] 0 | silmitasertib -0.122 | [8] -0.086
active: vorinostat -0.631

TAOK2 (UniProt Q9UL54)
Sequence of UniProt Q9UL54 (Q9UL54 whole entry, looked up): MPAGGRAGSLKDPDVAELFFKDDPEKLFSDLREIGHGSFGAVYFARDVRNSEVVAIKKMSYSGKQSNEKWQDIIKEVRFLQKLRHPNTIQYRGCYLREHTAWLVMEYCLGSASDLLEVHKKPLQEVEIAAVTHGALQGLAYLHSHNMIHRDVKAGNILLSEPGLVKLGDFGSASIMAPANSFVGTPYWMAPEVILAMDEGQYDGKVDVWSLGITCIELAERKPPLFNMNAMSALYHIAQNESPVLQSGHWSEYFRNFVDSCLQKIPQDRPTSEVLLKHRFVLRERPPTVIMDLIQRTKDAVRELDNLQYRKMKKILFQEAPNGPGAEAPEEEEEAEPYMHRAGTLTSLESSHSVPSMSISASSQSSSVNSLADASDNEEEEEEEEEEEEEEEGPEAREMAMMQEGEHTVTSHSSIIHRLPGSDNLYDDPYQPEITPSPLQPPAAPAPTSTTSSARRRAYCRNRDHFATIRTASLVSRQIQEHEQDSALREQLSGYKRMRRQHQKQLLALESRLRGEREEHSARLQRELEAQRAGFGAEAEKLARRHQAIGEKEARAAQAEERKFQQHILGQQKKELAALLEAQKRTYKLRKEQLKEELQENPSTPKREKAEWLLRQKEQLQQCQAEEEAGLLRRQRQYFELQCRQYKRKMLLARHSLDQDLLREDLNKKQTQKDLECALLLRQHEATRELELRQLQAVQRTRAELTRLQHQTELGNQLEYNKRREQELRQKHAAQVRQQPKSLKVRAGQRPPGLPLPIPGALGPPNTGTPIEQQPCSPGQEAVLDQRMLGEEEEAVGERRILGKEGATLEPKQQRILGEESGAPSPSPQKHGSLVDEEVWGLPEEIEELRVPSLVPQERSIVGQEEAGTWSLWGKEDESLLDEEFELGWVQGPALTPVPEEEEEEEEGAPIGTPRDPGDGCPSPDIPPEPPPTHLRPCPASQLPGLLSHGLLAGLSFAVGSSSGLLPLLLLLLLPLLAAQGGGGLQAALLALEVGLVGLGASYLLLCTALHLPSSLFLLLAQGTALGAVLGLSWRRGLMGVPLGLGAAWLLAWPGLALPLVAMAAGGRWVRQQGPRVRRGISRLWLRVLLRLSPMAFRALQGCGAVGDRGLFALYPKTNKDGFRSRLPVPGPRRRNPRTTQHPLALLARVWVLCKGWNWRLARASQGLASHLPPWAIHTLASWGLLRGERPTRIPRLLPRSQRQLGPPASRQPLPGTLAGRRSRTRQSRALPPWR
active: quisinostat -0.516
inactive: nilotinib 0.033 | [1] -0.069 | dasatinib -0.231 | [2] 0.012 | [3] 0.052 | tipifarnib 0.033 | [4] 0.022 | [5] -0.008 | [7] 0.015 | [8] -0.051 | entospletinib 0.01

TANK (UniProt Q92844)
inactive: nilotinib -0.067 | dasatinib 0.069 | [2] 0.04 | [3] 0.088 | quisinostat -0.053 | tipifarnib -0.071 | [4] 0.161 | [5] 0.042 | [6] 0.01 | [7] 0.041 | vorinostat -0.102 | silmitasertib 0.124 | [8] 0.071 | entospletinib 0.132
active: [1] 0.461

SLC39A11 (UniProt Q8N1S5)
Sequence of UniProt Q8N1S5 (Q8N1S5 whole entry, looked up): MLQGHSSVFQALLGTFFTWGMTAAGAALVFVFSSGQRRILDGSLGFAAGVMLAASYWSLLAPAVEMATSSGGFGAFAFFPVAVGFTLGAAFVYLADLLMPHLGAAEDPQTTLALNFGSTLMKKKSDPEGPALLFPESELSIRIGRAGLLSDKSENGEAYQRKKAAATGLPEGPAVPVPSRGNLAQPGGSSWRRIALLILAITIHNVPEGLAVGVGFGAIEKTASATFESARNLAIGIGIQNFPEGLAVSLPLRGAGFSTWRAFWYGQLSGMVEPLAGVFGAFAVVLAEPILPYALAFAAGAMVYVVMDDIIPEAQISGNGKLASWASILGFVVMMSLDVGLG
inactive: nilotinib 0.072 | [1] -0.039 | dasatinib -0.092 | [2] -0.008 | [3] -0.123 | quisinostat 0.127 | tipifarnib 0.068 | [4] 0.045 | [5] 0.026 | [6] 0.099 | [7] -0.076 | vorinostat 0.103 | silmitasertib -0.015 | [8] 0.058 | entospletinib -0.137

SMC3 (UniProt Q9UQE7)
inactive: nilotinib 0 | [1] -0.01 | dasatinib 0.024 | [2] 0.013 | [3] 0.024 | quisinostat 0.023 | tipifarnib 0.002 | [4] 0 | [5] -0.003 | [6] 0.016 | [7] -0.023 | vorinostat 0.06 | silmitasertib -0.009 | [8] -0.017 | entospletinib 0.012

SSB (UniProt E7ERC4)
inactive: nilotinib -0.059 | [1] 0.165 | dasatinib 0.007 | [2] 0.198 | [3] -0.078 | quisinostat -0.198 | tipifarnib 0.171 | [4] 0.152 | [5] -0.108 | [6] -0.128 | [7] -0.063 | vorinostat 0.012 | silmitasertib 0.105 | [8] -0.11 | entospletinib -0.092

TAF11 (UniProt Q15544)
Sequence of UniProt Q15544 (Q15544 whole entry, looked up): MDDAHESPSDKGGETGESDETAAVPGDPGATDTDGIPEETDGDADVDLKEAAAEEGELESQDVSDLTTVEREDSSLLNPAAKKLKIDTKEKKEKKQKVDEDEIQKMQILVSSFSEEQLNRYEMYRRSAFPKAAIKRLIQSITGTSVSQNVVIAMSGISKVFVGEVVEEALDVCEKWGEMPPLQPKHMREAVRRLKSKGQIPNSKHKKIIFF
inactive: nilotinib 0.05 | [1] -0.049 | dasatinib -0.142 | [2] -0.034 | [3] -0.051 | quisinostat -0.085 | tipifarnib 0.057 | [4] 0.046 | [5] -0.03 | [7] -0.005 | [8] 0.05 | entospletinib -0.073

SMIM8 (UniProt Q96KF7)
Sequence of UniProt Q96KF7 (Q96KF7 whole entry, looked up): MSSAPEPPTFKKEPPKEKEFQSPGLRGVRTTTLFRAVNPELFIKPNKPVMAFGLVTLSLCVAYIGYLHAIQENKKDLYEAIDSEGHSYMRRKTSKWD
inactive: nilotinib 0.059 | [1] -0.018 | dasatinib 0.032 | [2] 0.055 | [3] -0.023 | quisinostat 0.084 | tipifarnib -0.033 | [4] -0.02 | [5] -0.045 | [6] -0.013 | [7] -0.007 | vorinostat 0.092 | silmitasertib -0.022 | [8] -0.029 | entospletinib -0.046

TADA3 (UniProt O75528)
Sequence of UniProt O75528 (O75528 whole entry, looked up): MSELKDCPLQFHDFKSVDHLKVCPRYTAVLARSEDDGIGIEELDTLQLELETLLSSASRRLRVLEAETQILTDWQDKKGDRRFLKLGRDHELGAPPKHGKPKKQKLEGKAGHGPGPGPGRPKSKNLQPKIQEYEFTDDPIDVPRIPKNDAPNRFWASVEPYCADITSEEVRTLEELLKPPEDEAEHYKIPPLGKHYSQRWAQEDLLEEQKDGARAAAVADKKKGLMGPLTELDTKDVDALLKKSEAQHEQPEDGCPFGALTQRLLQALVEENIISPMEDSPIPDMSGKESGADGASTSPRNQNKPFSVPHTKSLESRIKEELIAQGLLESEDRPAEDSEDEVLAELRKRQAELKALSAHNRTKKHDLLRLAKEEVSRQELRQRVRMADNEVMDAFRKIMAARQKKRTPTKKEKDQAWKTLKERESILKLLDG
active: vorinostat -0.289
inactive: nilotinib -0.022 | [1] -0.036 | dasatinib -0.014 | [2] -0.023 | [3] 0.019 | quisinostat -0.037 | tipifarnib -0.035 | [4] 0.006 | [5] 0.024 | [6] -0.044 | [7] 0.018 | silmitasertib -0.021 | [8] 0.034 | entospletinib 0.009

SQLE (UniProt Q14534)
inactive: nilotinib 0.082 | [1] 0.014 | dasatinib -0.09 | [2] -0.039 | [3] 0.024 | quisinostat 0.191 | tipifarnib 0.018 | [4] -0.014 | [5] -0.032 | [6] -0.034 | [7] 0.01 | vorinostat 0.103 | silmitasertib -0.056 | [8] -0.042 | entospletinib 0.029

TARBP2 (UniProt Q15633)
Sequence of UniProt Q15633 (Q15633 whole entry, looked up): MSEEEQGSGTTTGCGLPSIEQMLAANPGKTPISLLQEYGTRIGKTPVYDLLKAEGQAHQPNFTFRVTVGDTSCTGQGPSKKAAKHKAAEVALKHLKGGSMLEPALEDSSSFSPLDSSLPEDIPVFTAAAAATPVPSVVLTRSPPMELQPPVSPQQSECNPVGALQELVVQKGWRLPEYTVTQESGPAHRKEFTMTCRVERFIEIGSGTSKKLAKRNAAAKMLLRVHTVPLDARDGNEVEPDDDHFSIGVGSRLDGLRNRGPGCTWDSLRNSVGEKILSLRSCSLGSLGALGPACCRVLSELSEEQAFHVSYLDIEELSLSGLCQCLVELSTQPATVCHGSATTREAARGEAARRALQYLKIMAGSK
inactive: nilotinib 0.003 | [1] 0.019 | dasatinib -0.038 | [2] 0.005 | [3] -0.056 | quisinostat -0.106 | tipifarnib -0.067 | [4] 0.065 | [5] -0.029 | [6] 0.056 | [7] -0.017 | silmitasertib 0.024 | [8] -0.03 | entospletinib -0.002
active: vorinostat -0.519

SNRPD3 (UniProt P62318)
inactive: nilotinib 0.028 | [1] -0.006 | dasatinib 0.016 | [2] -0.034 | [3] 0.009 | quisinostat -0.002 | tipifarnib -0.002 | [4] 0.029 | [5] 0.004 | [6] 0.001 | [7] -0.011 | vorinostat 0.12 | silmitasertib -0.023 | [8] 0.008 | entospletinib -0.027

STK39 (UniProt Q9UEW8)
active: vorinostat -0.633
inactive: nilotinib -0.104 | [1] 0.071 | dasatinib -0.045 | [2] -0.024 | [3] 0.046 | quisinostat -0.084 | tipifarnib -0.053 | [4] 0.053 | [5] 0.058 | [6] -0.082 | [7] -0.01 | silmitasertib 0.028 | [8] -0.006 | entospletinib -0.026

SNRPD2 (UniProt P62316)
Sequence of UniProt P62316 (P62316 whole entry, looked up): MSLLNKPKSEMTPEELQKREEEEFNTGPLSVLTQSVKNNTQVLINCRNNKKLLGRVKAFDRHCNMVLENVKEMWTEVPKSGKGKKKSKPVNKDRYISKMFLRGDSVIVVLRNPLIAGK
inactive: nilotinib 0.014 | [1] 0.015 | dasatinib 0.024 | [2] 0.015 | [3] -0.02 | quisinostat 0.007 | tipifarnib 0.014 | [4] -0.027 | [5] 0 | [6] -0.002 | [7] 0 | vorinostat 0.147 | silmitasertib -0.021 | [8] 0.015 | entospletinib 0.001

SYK (UniProt P43405)
inactive: nilotinib 0.02 | [1] -0.031 | dasatinib -0.067 | [2] 0 | [3] 0.01 | quisinostat -0.077 | tipifarnib -0.002 | [4] -0.095 | [6] -0.064 | [7] 0.135 | vorinostat -0.138 | silmitasertib 0.053 | [8] 0.016 | entospletinib -0.079

SLC25A38 (UniProt Q96DW6)
Sequence of UniProt Q96DW6 (Q96DW6 whole entry, looked up): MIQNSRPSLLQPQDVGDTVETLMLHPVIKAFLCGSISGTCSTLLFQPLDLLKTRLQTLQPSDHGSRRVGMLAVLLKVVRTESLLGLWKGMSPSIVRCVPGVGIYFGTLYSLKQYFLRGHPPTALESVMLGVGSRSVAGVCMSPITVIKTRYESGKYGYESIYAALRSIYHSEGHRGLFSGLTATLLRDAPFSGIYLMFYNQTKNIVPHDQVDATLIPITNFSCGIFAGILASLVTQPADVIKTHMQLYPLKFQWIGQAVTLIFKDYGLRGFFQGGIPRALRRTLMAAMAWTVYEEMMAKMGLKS
inactive: nilotinib -0.097 | [1] -0.142 | dasatinib 0.015 | [2] -0.171 | [3] 0.15 | quisinostat -0.068 | tipifarnib -0.061 | [4] -0.019 | [5] -0.138 | [6] 0.06 | [7] -0.093 | vorinostat 0.109 | silmitasertib 0.129 | [8] -0.019 | entospletinib -0.075

STAR (UniProt P49675)
Sequence of UniProt P49675 (P49675 whole entry, looked up): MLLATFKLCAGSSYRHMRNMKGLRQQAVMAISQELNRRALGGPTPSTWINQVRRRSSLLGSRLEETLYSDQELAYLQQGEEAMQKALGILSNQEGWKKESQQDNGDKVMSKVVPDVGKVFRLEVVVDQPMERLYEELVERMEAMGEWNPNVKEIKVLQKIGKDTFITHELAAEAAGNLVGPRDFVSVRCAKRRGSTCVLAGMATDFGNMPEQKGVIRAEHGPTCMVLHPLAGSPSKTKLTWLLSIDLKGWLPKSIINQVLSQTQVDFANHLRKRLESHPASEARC
inactive: nilotinib 0.037 | [1] -0.092 | dasatinib 0.046 | [2] -0.019 | [3] 0.011 | quisinostat -0.041 | tipifarnib 0.203 | [4] -0.135 | [6] -0.146 | [7] 0.002 | vorinostat -0.044 | silmitasertib -0.028 | [8] -0.031 | entospletinib -0.103
